High-throughput results from PubChem BioAssay.
AmpC nodet inh: inhibitors of E. coli AmpC beta-lactamase without detergent; AID 585; 1.8% of 71,000 active; P00811; Potency, µM (doses to about 28.7 µM), without a hit: at the top dose activity change, negative = inhibition; AmpC nitrocefin hydrolysis, absorbance 480 nm, no detergent; also: % of control where 0% means no effect
Target sequence (P00811 whole entry, looked up): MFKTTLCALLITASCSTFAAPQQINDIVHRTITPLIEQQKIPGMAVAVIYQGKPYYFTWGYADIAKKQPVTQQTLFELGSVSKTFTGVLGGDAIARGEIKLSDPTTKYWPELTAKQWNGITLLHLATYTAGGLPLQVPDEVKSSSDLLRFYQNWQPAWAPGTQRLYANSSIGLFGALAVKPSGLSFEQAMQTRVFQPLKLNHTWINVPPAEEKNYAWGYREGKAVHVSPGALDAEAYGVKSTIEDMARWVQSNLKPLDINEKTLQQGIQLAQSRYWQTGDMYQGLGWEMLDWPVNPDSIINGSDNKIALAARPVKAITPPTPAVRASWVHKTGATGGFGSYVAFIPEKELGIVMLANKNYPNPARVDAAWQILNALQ
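AmpC, 20 mM phosphate pH 7.0; 15 min cpd preinc, RT; start with nitrocefin (800 uM stock); A480 kinetic read, 20 s intervals, 4 min. No-enzyme wells = negative control.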
Prx2 Sm inh: blocks S. mansoni peroxiredoxin 2 enzymatic activity; Potency, µM; S. mansoni Prx2 activity coupled to TGR/GSH (TGR is thioredoxin glutathione reductase), NADPH fluorescence loss, qHTS; AID 448; 0.07% of 65,000 active
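Prx2 inhibition was measured as reduced NADPH consumption when electrons flowed from NADPH through TGR and glutathione to Prx2 and H2O2. Plates were read kinetically over 8 min; enzyme reagents were held at 4 deg C during dispensing.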
AmpC det inh: blocks E. coli AmpC beta-lactamase in presence of detergent; Potency, µM (highest dose often 28.7 µM), for inactives: at the top dose activity change, negative = inhibition; 0.09% of 71,000 active; purified AmpC, nitrocefin hydrolysis with detergent; P00811; active = well fitted curve in the direction sought with a large enough effect; inconclusive = small, poorly fitted or top-dose-only effect; also: % is scaled to controls: 0 for no effect and ±100 for the full control effect
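E. coli AmpC (5.3 nM) in 20 mM phosphate pH 7.0 with 0.01% Triton X-100, preincubated 15 min RT with compound; nitrocefin (2 uL of 800 uM stock) hydrolysis followed by 480 nm absorbance every 20 s over 4 min.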
LT uptake inh: anthrax lethal toxin internalization inhibition; Cells, anthrax lethal toxin internalization, FRET ratio (460/530); Potency, µM (series often up to 40 µM), without a hit: at the top dose activity change, negative = inhibition, most hits filed as inhibitors; 0.67% of 70,000 active; also: % is scaled to controls: 0 for no effect and ±100 for the full control effect; nearly all actives have a fitted effect of over 50% in size
* = called active by the depositor; ? = inconclusive; · = not tested or not shown; [ ] = remark or other dose. Rows were chosen to be rich in hits. Some 2.4% of all compounds tested hit in one or more screens of this group. Unless noted, calls follow the shape of the full dose curve. Potency is read from the fitted curve at half-maximal effect.

SMILES | AmpC nodet inh | Prx2 Sm inh | AmpC det inh | LT uptake inh
Cc1cc(=O)[nH]c(SCc2cc(=O)n3nc(C)sc3n2)n1 | 4µM*[single pt active] | >57 | 14% | 1%
CC(C)(C)N1C(=O)[C@H]2[C@H]3[C@H](O)[C@H](O)C/C(=N/OC[C@@H](O)COCc4ccco4)[C@@H]3CC[C@@H]2C1=O | · | · | · | -4%[8 µM]
CC1CC(C)CN(CCCNC(=O)CC2Oc3ccccc3NC2=O)C1 (stereo not drawn) | 4µM*[single pt active] | >57 | 11% | -9%
COc1ccc(CNc2ncnc3ccc(-c4ccc(N(C)C)cc4)cc23)c(OC)c1 | 38% | >57 | 8% | ?
c1csc(Cc2nc(-c3ccc(-n4cccc4)cc3)no2)c1 | 13µM* | >57 | 13% | 2%
CCN1C(=O)c2cccc3cccc1c23 | -3% | 3.9* | -1% | ?
N#CC(=C1CCCC1)c1nc(-c2ccccc2O)cs1 | 6.3µM* | >57 | 2% | -20%
O=C(CSc1nc2ccccc2c(=O)[nH]1)N1CCCCC1 | 4µM*[single pt active] | >57 | 8% | 2%
N#CC1=C2SCN(c3ccccc3)CN2C(=O)CC1c1ccccc1Cl (stereo not drawn) | 2.5µM* | >57 | 9% | ?
O=C(Nc1ccccc1)N1CCC2(CC1)CCN(C(=O)c1cccc(F)c1)CC2 | 56% | >57 | -1% | ?
Cc1noc(C)c1C(=O)N1CCC2(CCN(Cc3cc(C(F)(F)F)cc(C(F)(F)F)c3)CC2)CC1 | 142% | >57 | 6% | 1%
CC(C)CO/N=C1/[C@H]2O[C@@H]2[C@@H](O)[C@H]2[C@H]1CCn1c(=O)n(C)c(=O)n12 | · | · | · | -4%[1.6 µM]
CCOC(=O)N1CCC(NC(=O)c2cc3c(=O)n(C)c4ccccc4c3n2C)CC1 | 158% | >57 | 14% | ?
CC(C)(C)c1cc(O)c(C(C)(C)C)cc1O | -6% | >57 | -1% | ?
COc1ccc(S(=O)(=O)Cc2ccc(C(=O)N3CCC(C(N)=O)CC3)o2)cc1 | 6% | >57 | 5% | 9%
CCOc1cc(C2CC(=O)N3CN(C4CCCCC4)CSC3=C2C#N)ccc1O (stereo not drawn) | 2.5µM* | >57 | 12% | -7%
CCOC(=O)N1CCN(C(=O)c2sc3nc(-c4ccc(F)cc4)cn3c2C)CC1 | 119% | >57 | -4% | 0%
Nc1ccc(O)c(-c2nc3ccccc3s2)c1 | 0.4µM* | >57 | 7% | ?
O=C(Cn1nc(Cc2cccnc2)c2ccccc2c1=O)Nc1ccc2c(c1)OCO2 | 4µM*[single pt active] | >57 | 14% | -17%
CCOC(=O)N1CCN(c2c(-c3ccc(C)c(C)c3)c(=O)c2=O)CC1 | 14% | >57 | -1% | 7%
Cc1ccc(Cn2ccc(NC(=O)c3cc(-c4ccc5c(c4)OCO5)on3)n2)cc1 | 10µM* | >57 | -3% | 1%
COC(=O)C1=C(C)NC(C)=C(C(=O)OCCN(C)Cc2ccccc2)[C@@H]1c1cccc([N+](=O)[O-])c1 | 67% | >57 | -1% | ?
Cc1cc(C(=O)CSc2nc3ccccc3n2CCC#N)c(C)n1Cc1cccs1 | 16µM* | >57 | -1% | -26%
CC(C)n1cc2c3c(cccc31)[C@@H]1C[C@H](C(=O)O[C@@H](C)[C@H](C)O)CN(C)[C@H]1C2 | 109% | >57 | -2% | ?
CCOC(=O)N1CCN(c2c(NCc3ccccc3OC)c(=O)c2=O)CC1 | 4µM*[single pt active] | >57 | 13% | ?
SMILES | AmpC nodet inh | Prx2 Sm inh | AmpC det inh | LT uptake inh
Cc1nc2cnc(N3CCOCC3)nc2n(C[C@H]2CCCO2)c1=O | 8% | >57 | 0% | -6%
O=c1cccc2n1C[C@@H]1C[C@H]2CN2CCCC[C@H]12 | -5% | >57 | -2% | ?
N#Cc1cccc(-c2nccc(NCc3cccnc3)n2)c1 | 5µM* | >57 | 10µM* | 5%
O=C(CSc1nnc(-c2ccccc2)o1)N1CCN(c2ccccc2)CC1 | 13µM*[single pt active] | >57 | -4% | ?
COCc1cc(C)nc(N2CCOCC2)c1C#N | 4µM*[single pt active] | · | 11% | -21%
CCOC(=O)C1CCCN(c2c(NCc3ccco3)c(=O)c2=O)C1 (stereo not drawn) | 4µM*[single pt active] | >57 | 14% | 3%
Cc1cnc(CNc2ncnc3ccc(-c4ccccc4CN(C)C)cc23)cn1 | 16% | >57 | 6% | ?
N[C@@H](Cc1ccc(O)c(O)c1)C(=O)O | -11%[12.8 µM] | >57 | 1%[12.8 µM] | -10%[3.58 µM]
O=C(CC(=O)c1cc(Cl)ccc1O)c1ccccc1 | -2% | · | 8% | 7.9µM*
COc1ccc(C)cc1NC(=O)c1cc2c(CO)cnc(C)c2oc1=N | 3.2µM*[single pt active] | >57 | 13% | ?
CCOC(=O)c1cccc(NC(=O)CN2C(=O)C3C4C=CC(C4)C3C2=O)c1 (stereo not drawn) | 3% | >57 | 4% | 9%
COc1ccc(OC)c(C2CC(=O)N3CN(c4cccc(Cl)c4C)CSC3=C2C#N)c1 (stereo not drawn) | 4µM*[single pt active] | >57 | 12% | ?
O=c1nc2s/c(=C\c3ccco3)c(=O)n2nc1Cc1ccc(F)cc1 | 10µM*[single pt active] | >57 | -5% | -15%
CCOc1c(C(N)=O)c(-c2ccccc2)c2c(=O)[nH]c3ccccc3n12 | 13µM* | >57 | 1% | ?
COCCNC(=O)c1cc2c(=O)n(C)c3ccccc3c2n1C | 4µM*[single pt active] | >57 | 15% | -8%
CCC(C)(C)OC | -2% | · | 10% | 1%
COc1ccc(CNC(=O)CS(=O)Cc2nc(-c3ccc(C)cc3)oc2C)cc1 (stereo not drawn) | 114% | >57 | 11% | -25%
Cc1oc(-c2cccs2)nc1CS(=O)CC(=O)NCCc1ccccc1 (stereo not drawn) | 10% | >57 | 7% | -15%
Cc1nnc2ccc(N3CCN(C)CC3)nn12 | -8% | · | 5% | 0%
O=c1[nH]c(SCc2ccccc2Cl)nc2c1cnn2-c1ccccc1 | 7.9µM* | >57 | 8% | ?
O=c1c(-c2cc(F)cc(F)c2)nc2cncnc2n1Cc1ccc(F)cc1 | 18% | >57 | -1% | ?
CCOC(=O)C1CCCN(c2c(N3CCN(C4CCCCC4)CC3)c(=O)c2=O)C1 (stereo not drawn) | 59% | >57 | 9% | -12%
Cn1c(C(=O)N2CCN(c3ccccc3F)CC2)cc2c(=O)n(C)c3ccccc3c21 | 4µM*[single pt active] | >57 | 13% | -3%
Cc1ccsc1C=Nc1ccc(O)cc1 | 10µM* | >57 | 7% | ?
Cc1c(C(=O)OCc2ccccc2)[nH]c2c1C(=O)CC(c1ccco1)C2 (stereo not drawn) | 13µM*[single pt active] | >57 | 1% | ?
SMILES | AmpC nodet inh | Prx2 Sm inh | AmpC det inh | LT uptake inh
CN(CCNC(=O)c1cn(C)c2ccc(S(=O)(=O)N(C)C)cc2c1=O)CCc1ccccc1 | 4µM*[single pt active] | >57 | 14% | -13%
COc1ccc(S(=O)(=O)n2nc(-c3cc(OC)c(OC)c(OC)c3)cc2N)cc1OC | 130% | >57 | 6% | 16%
CCOC(=O)N1CCC(NC(=O)c2ccc3c(c2)N(C)CCS3)CC1 | 48% | >57 | 0% | ?
OC[C@H](S)CS | -12%[5.75 µM] | ? | -11%[5.75 µM] | -25%[8 µM]
O=C(Nc1ccc2snnc2c1)N1CCSCC1 | -13% | · | 6% | -4%
O=C(Cl)c1c(Cl)cccc1Cl | -6% | · | 8% | ?
Cc1cccc(C(=O)O)c1C[C@H]1NCC[C@H]2c3ccccc3N[C@@H]12 | 5%[5.75 µM] | >57 | -2%[5.75 µM] | -5%[8 µM]
